Source: PubChem BioAssay (several laboratories)
MITF act = activators of MITF-driven TRPM1 promoter reporter, primary screen, cell-based, SK-MEL-5, luciferase, single point; activation, % at 12.5 µM; 300,000 compounds, 0.75% hits; SK-MEL-5 TRPM1-promoter luciferase, 24 h; % of positive control, neutral wells = 0; AID 588334, 2011;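 active = mean activation of at least 80% with every replicate also reaching 80%; inconclusive = mean reaches 80% but some replicate falls short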
HSF1 inhib = HSF1 inhibitors in luciferase reporter cells, primary screen, cell-based, NIH3T3, luminescence | 300,000 compounds, 0.77% hits | NIH3T3-HGL HSE-luciferase, MG132-induced, luminescence 8 h; stronger effect = lower value | activity change, negative = inhibition, % at 7.5 µM (by protocol) | AID 2098, 2009;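 active = more than half of replicate wells show activity change below -50%, luminescence cut by over half; inconclusive = some wells, but at most half, below -50%; inactive = no replicate well below -50%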;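 note: luciferase reports HSF-1 transcriptional activity via heat shock element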
esBAF inh = Bmi1 luciferase reporter increase in mESCs, primary screen, esBAF inhibitor project, mouse ES cells, Bmi1 luciferase knock-in, single point; 24 h; 100% = twice the neutral-well signal; reporter increase, % at 12.5 µM; 350,000 compounds, 2% hits; AID 602393, 2012; in the data active = activation above about 40%; inconclusive = no clear call, values can overlap the other calls;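 note: a rise in the Bmi1 reporter signal indicates esBAF inhibition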
SMARCA2 act = SMARCA2 (BRM) function activators, primary screen, cell-based, luminescence, high throughput; MG213 cells, MMTV-luciferase reporter, dexamethasone, overnight; activation, % at 9.1 µM; 370,000 compounds, 1% hits; AID 652017, 2013; in the data active = activation above about 7.8%
Wnt act = Wnt/beta-catenin pathway activators, primary screen, cell-based, plate reader, single point | Wnt/beta-catenin reporter cell assay, activator | activation, % at 9.35 µM | 300,000 compounds, 1.2% hits; in the data active = activation above about 30%, passing the limit was not always enough; inconclusive = no clear call, values can overlap the other calls
HSF-1 act = HSF-1 activators, primary screen, NIH3T3-HGL cells, MG132 stress, luminescence, single point; NIH3T3-HGL HSF-1 luciferase reporter, 8 h; 100% = twice DMSO control signal; activation, % at 9 µM; 300,000 compounds, 1.7% hits; AID 504408, 2011;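 active = mean replicate activation of at least 50% with a set share of replicates each reaching 50%; inconclusive = only one of those two conditions met; inactive = mean below 50% and too few replicates reaching it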
A number is an active result; – = inactive; ? = inconclusive; · = not tested or not shown. A selection: hits, their analogues and other compounds. The true share with any hit is near 4.3%.

SMILES	MITF act	HSF1 inhib	esBAF inh	SMARCA2 act	Wnt act	HSF-1 act
CCOCc1nnc(NC(=O)c2ccc(OC)cc2)s1	–	–	52.7	–	·	–
CO[C@@H]1CN(C)C(=O)c2ccc(NC(=O)C3CCOCC3)cc2OC[C@H](C)N(C(=O)c2ccccc2)C[C@@H]1C	·	·	–	·	·	·
O=C(NC[C@H]1[C@@H](c2ccccc2)[C@@H](CO)N1CC1CCCC1)c1cccnc1	·	·	–	·	·	·
O=C(CSC1=NCCS1)Nc1cccc2ccccc12	–	–	–	–	–	–
Cc1ccsc1/C=N/Nc1ncc(Cl)cc1Cl	·	–	55.1	–	–	–
COc1ccc(S(=O)(=O)N(C)C[C@H]2OCCCC[C@@H](C)Oc3ccc(NC(=O)Nc4ccccc4)cc3C(=O)N([C@@H](C)CO)C[C@H]2C)cc1	·	·	–	·	·	·
C=CCSc1nc2c(cnn2-c2ccccc2)c(=O)n1N	·	–	·	–	56.1	–
C[C@@H]1CCCCO[C@H](CN(C)C(=O)Nc2ccc3c(c2)OCO3)[C@@H](C)CN([C@@H](C)CO)C(=O)c2cc(NC(=O)CCCN(C)C)ccc2O1	·	·	–	·	·	·
O=C(OCc1nc2ccsc2c(=O)[nH]1)c1ccccc1	–	–	·	–	–	–
COc1ccc(C(=O)CSc2nnn(-c3cccc(NC(C)=O)c3)n2)cc1	·	–	?	–	–	?
O=C(NC(=S)N1CCN(c2c(Cl)cccc2[N+](=O)[O-])CC1)c1cccs1	–	-95	–	–	·	–
C[C@@H]1CCCCO[C@@H](CN(C)S(=O)(=O)c2cn(C)cn2)[C@H](C)CN([C@@H](C)CO)C(=O)c2cc(NS(=O)(=O)c3cn(C)cn3)ccc2O1	·	·	–	·	·	·
CCCNC(=O)[C@@H]1[C@@H](CO)[C@@H]2Cn3c(cccc3=O)[C@H]1N2S(=O)(=O)c1ccccc1F	·	·	–	·	·	·
COc1ccc(S(=O)(=O)N(C)c2ccc(C(=O)NCc3ccccn3)cc2)cc1	–	–	–	–	–	68
Cc1c(/C(O)=C2\C(=O)C(=O)N(CCN(C)C)C2c2ccccc2)cnn1-c1ccccc1 (stereo unspecified)	·	-63	·	–	–	–
COc1cccc(C2=CC(c3cccc(OC)c3OC)n3nnnc3N2)c1 (stereo unspecified)	–	–	47.4	–	·	–
O=C(/C=C/c1cccs1)Nc1nncs1	–	–	·	–	–	–
CCOc1ccc(/C=C2\CCc3ccccc3C2=O)cc1	95	–	–	–	–	–
CC1=C/C(=N\NC(=O)c2cccs2)CC(C)(C)C1	–	–	·	–	–	62
Cc1ccc(NC(=O)c2cc(N(C)C)ccc2[P+](=O)O)cc1	–	–	45	–	–	–
COc1ccc(/C=C(\C#N)c2nc3ccccc3[nH]2)cc1O	·	–	–	–	–	85
COC(=O)C(Cc1c[nH]c2ccccc12)NC(=O)c1ccc2nc[nH]c2c1 (stereo unspecified)	–	·	77.2	–	35.8	·
CCCNC(=O)N1[C@H](C#N)[C@H](c2ccc(-c3cccc(OC)c3)cc2)[C@@H]1CO	·	·	–	·	·	·
Cc1ccc(CNc2ncnc3c2cnn3-c2ccccc2)cc1	·	–	–	–	–	–
COc1ccc(-c2nsc3c(N4CCN(C(=O)c5ccco5)CC4)ncnc23)cc1	–	–	–	–	–	–
SMILES	MITF act	HSF1 inhib	esBAF inh	SMARCA2 act	Wnt act	HSF-1 act
O=C(c1cccnc1)N1C[C@H]2[C@@H](c3ccccc31)[C@@H](CO)N2C(=O)C1CCOCC1	·	·	–	·	·	·
C[C@@H]1CCCCO[C@@H](CN(C)S(=O)(=O)c2cn(C)cn2)[C@H](C)CN([C@H](C)CO)C(=O)c2cc(NC(=O)Nc3ccc4c(c3)OCO4)ccc2O1	·	·	60.2	·	·	·
O=C(CSc1ccccc1)N1CCc2ccccc21	–	–	?	–	–	59
Cn1cccc1C(=O)OCc1csc(-c2ccccc2)n1	–	–	·	–	71	63
O=C(CSc1ccc(-c2cccs2)nn1)N1CCCCC1	–	–	–	–	·	–
Cc1ccc(O)c(-c2cc(-c3ccccc3F)[nH]n2)c1	–	–	·	–	·	156.9
O=C(O)c1cccc([N+](=O)[O-])c1C(=O)Nc1ccc2ccccc2c1	–	–	–	–	–	–
CCN(CC)CCNC(=O)c1ccc2c(c1NCCO)C(=O)c1ccccc1C2=O	·	–	·	–	–	–
NC(=O)CCC(C(=O)O)N1C(=O)c2ccc(O)cc2C1=O (stereo unspecified)	–	-54	–	–	–	–
COc1ccc(OC)c(Cc2nnc(CCC(=O)N3CCCCCC3)o2)c1	–	–	52	–	–	–
CCc1nc2sc3ccccc3c(=O)c2c(=O)n1Cc1ccc(OC)cc1	·	-65.0	·	–	–	–
CCOc1ccc(NCc2nc3ccccc3n2CCOc2ccccc2)cc1	–	-52.4	–	–	–	–
